Tb PGK inh = blocks T. brucei phosphoglycerate kinase. PGK/GAPDH coupled, Kinase-Glo luminescence, 60 min. Potency, µM (highest dose often 57.5 µM), actives largely listed as inhibitors. actives 0.043% (n = 380,000); note: nearly all actives have a fitted effect of over 60% in size
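Luminescent ATP detection (Kinase-Glo Plus) follows a 60-minute room-temperature incubation, with wells lacking PGK as controls. Buffer: 100 mM TEA (pH 7.6), 5 mM MgCl2, 0.01% Tween-20. Coupling enzyme GAPDH (100 nM final) supplies unstable 1,3-BPG in-well.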
APEX1 inh = inhibitors of human APE1 endonuclease; actives 0.35% (n = 350,000); P27695; AID 2517; recombinant APE1, TAMRA/BHQ-2 abasic DNA cleavage fluorescence; Potency, µM (series often up to 65.8 µM), hits mostly inhibitors; note: nearly all actives have a fitted effect of over 55% in size
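Measures dequenching upon AP-site incision of a 5'-TAMRA/3'-BHQ-2 THF-containing duplex, 50 nM; human APE1 0.75 nM after 15 min room-temperature exposure to compound; kinetic three-point read at one-minute spacing.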
BLM helicase inh = blocks DNA unwinding by human BLM helicase | P54132 | recombinant BLM DNA unwinding, fluorescence dequenching | Potency, µM (doses to about 56.1 µM), hits mostly inhibitors | actives 0.2% (n = 350,000); note: nearly all actives have a fitted effect of over 35% in size
Target sequence (P54132 whole entry, looked up): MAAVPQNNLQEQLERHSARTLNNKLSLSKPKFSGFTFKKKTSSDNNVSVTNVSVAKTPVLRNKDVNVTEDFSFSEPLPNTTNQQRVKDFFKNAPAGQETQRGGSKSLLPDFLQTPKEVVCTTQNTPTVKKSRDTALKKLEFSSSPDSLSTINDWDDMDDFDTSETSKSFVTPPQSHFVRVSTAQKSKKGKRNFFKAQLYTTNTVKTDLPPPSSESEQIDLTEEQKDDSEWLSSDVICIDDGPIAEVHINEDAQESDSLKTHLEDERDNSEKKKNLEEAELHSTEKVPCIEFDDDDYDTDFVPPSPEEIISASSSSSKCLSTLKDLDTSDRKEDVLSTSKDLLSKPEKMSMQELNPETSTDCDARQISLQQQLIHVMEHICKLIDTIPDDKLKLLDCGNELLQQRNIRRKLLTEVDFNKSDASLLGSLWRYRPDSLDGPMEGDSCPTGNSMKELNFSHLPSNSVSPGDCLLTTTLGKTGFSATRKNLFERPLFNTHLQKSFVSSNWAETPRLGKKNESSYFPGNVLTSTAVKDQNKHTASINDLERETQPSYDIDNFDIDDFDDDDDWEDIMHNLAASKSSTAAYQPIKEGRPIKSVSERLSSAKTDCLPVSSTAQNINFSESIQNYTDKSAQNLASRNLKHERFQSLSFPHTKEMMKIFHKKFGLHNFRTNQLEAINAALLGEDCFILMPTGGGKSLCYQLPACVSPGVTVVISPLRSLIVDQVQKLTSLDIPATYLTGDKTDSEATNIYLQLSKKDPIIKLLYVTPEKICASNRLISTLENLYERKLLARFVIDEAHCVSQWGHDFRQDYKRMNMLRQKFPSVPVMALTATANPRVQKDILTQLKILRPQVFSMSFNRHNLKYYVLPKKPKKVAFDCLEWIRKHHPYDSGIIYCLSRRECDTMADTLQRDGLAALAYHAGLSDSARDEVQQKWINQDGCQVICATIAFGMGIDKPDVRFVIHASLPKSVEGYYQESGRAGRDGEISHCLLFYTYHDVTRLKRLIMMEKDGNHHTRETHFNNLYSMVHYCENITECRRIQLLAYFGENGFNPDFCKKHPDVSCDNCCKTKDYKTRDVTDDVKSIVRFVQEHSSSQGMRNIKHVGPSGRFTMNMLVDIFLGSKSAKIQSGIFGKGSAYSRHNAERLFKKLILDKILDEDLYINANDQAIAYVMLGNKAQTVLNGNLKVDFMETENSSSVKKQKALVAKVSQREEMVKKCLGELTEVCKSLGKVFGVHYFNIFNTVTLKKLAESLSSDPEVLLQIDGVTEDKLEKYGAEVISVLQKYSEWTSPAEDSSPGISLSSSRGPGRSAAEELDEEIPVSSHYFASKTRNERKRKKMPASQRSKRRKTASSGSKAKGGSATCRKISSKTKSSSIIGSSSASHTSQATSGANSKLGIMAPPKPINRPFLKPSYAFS
FEN1 inh = human FEN1 inhibition | actives 0.35% (n = 390,000) | AID 588795 | Recombinant FEN1 flap cleavage, fluorescence, 15 min | Potency, µM (doses to about 114 µM), most hits filed as inhibitors; note: nearly all actives have a fitted effect of over 65% in size
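Enzyme 10 nM, 15 min RT preincubation with compound; start with substrate 50 nM final; reads at 0 and 15 min; qHTS titration, four-parameter Hill fit.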
RECQ1 inh-1 = RECQ1 (human) helicase inhibition; AID 2549; actives 0.54% (n = 240,000); P46063; Potency, µM (doses to about 57.3 µM), actives largely listed as inhibitors; RECQ1 DNA unwinding, red fluorescence kinetic read; note: nearly all actives have a fitted effect of over 30% in size
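50 nM RECQ1T1 preincubated 15 min with compound in Tris pH 8.0 buffer with MgCl2, DTT, Tween-20 and 2.5 ug/ml poly(dI-dC); started with 200 nM TAMRA/BHQ-2 forked duplex and 2 mM ATP. Unwinding read as fluorescence (525/598 nm), two reads 2 h apart.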
RECQ1 conf = confirmation of human RECQ1 helicase inhibitors; Potency, µM (titrated, usually from 229 µM), hits mostly inhibitors; actives 28% (n = 610); shares compounds with RECQ1 inh-1; RECQ1 helicase DNA unwinding, fluorescence; AID 2708; note: nearly all actives have a fitted effect of over 45% in size
RECQ1 ADP FP = ADP displacement flagged in RECQ1 inhibitor counter-screen; shares compounds with RECQ1 inh-1; ADP fluorescence polarization displacement counterscreen; Potency, µM (top dose mostly 228 µM), usual class: inhibitors; actives 27% (n = 530); AID 2711; note: nearly all actives have a fitted effect of over 45% in size
RECQ1 inh-2 = confirmation of human RECQ1 helicase inhibitors. Potency, µM (series often up to 119 µM), actives largely listed as inhibitors. recombinant RECQ1 DNA unwinding, red fluorescence. actives 15% (n = 1,100). shares compounds with RECQ1 inh-1. AID 504841; note: nearly all actives have a fitted effect of over 50% in size
Numbers stand for hits; - = inactive; ? = inconclusive; . = not tested or not shown; [ ] = another dose, or the depositor's remark. The list is not random: actives were taken first. Their share in the collection is about 0.74%. Calls come from the whole dose curve; as a rule, active = well fitted curve in the direction sought with a large enough effect; inconclusive = small, poorly fitted or top-dose-only effect, or another doubt; inactive = no such curve, though single readings can be large; an effect the other way counts as inactive or inconclusive.

SMILES | Tb PGK inh | APEX1 inh | BLM helicase inh | FEN1 inh | RECQ1 inh-1 | RECQ1 inh-2 | others
Cc1ccc(NC(=O)CN2C(=O)S/C(=C\c3ccc(C(=O)O)cc3)C2=O)cc1 | - | ? | - | - | . | .
C/C(=N/OC(=O)CC(C)C)c1cc(-c2ccc(Cl)cc2)no1 | - | - | - | - | - | .
CCn1nc(C(=O)NNC(=O)c2cc(Cl)ccc2OC)c2ccccc2c1=O | - | - | . | - | . | .
CC(=O)c1cc(-c2ccc(F)cc2)n(CC(=O)NC2CCC(C)CC2)c1C (stereo not given) | - | . | - | - | . | .
COc1ccccc1CNC(=O)COC(=O)c1cc2ccccc2o1 | - | - | . | - | . | .
O=C(CN1CCN(c2ccc(O)cc2)CC1)Nc1cc(S(=O)(=O)N2CCCC2)ccc1Cl | - | - | - | - | 12.6µM | - | RECQ1 conf=-;RECQ1 ADP FP=-
CCN(CC)C(=O)CC(c1ccc(OC)cc1)c1c(OC)cc(OC)c2c(-c3ccccc3)cc(=O)oc12 (stereo not given) | . | ? | - | - | 20µM | ?
COc1cc(NS(=O)(=O)c2ccc(NC(=O)/C=C/C(=O)O)cc2)nc(OC)n1 | - | - | - | - | . | .
COc1ccc(NC(=O)c2ccc(OCc3c(C)noc3C)c(OC)c2)cn1 | - | - | - | - | - | . | RECQ1 conf=-;RECQ1 ADP FP=112µM
CCc1ccc(C(=O)c2cn(CC(=O)Nc3ccc(OC)cc3)c3cc4c(cc3c2=O)OCO4)cc1 | - | . | - | - | . | .
CC1CCN(S(=O)(=O)c2ccc3c(c2)CCN3C(=O)C2CCC2)CC1 | - | - | - | - | . | .
O=C(Cn1nc(C(=O)O)c2ccccc2c1=O)Nc1ccc2c(c1)C(=O)c1ccccc1C2=O | . | - | - | . | - | . | RECQ1 conf=?;RECQ1 ADP FP=112µM
CCn1c(SCc2nnc(-c3ccccc3)o2)nnc1-c1ccc(S(=O)(=O)N2CCCC2)cc1 | - | - | - | - | - | .
COc1cc(/C=C2/C(=O)NN(c3cccc(Cl)c3)C2=O)cc(OC)c1O | - | - | - | - | . | .
CCOc1cccc(=O)c2c(C)n(C)c(C)c12 | - | ? | - | ? | ? | -
NC(=O)CSc1nc2scc(-c3ccco3)c2c(=O)n1-c1ccccc1 | - | - | ? | ? | 28.2µM | ? | RECQ1 conf=?;RECQ1 ADP FP=-
Cc1ccc(NS(=O)(=O)c2ccc(C)c(NC(=O)COc3ccccc3)c2)c(C)c1 | - | - | - | - | - | .
CC(=O)OC1CCC2C3CCc4cc(O)ccc4C3CCC12C (stereo not given) | - | . | - | - | 16µM | . | RECQ1 conf=-;RECQ1 ADP FP=8.9µM
c1ccc2c(Nc3ccc4c(c3)OCCO4)c3c(nc2c1)CCC3 | . | - | - | - | ? | -
Cc1ccc(C)n1-n1c(C)nc2sc(-c3ccccc3)cc2c1=O | - | - | - | - | - | .
Cc1cc(C(=O)COC(=O)CNC(=O)c2ccco2)c(C)n1Cc1ccco1 | - | ? | - | - | ? | -
N#Cc1ccc(/C=N/NC(=S)Nc2ccc(S(=O)(=O)N3CCOCC3)cc2)cc1 | - | - | - | - | - | .
Cc1ccc(-c2cnc(NCc3cc4c(cc3[N+](=O)[O-])OCO4)n2C)cc1C | - | - | - | - | - | .
N#Cc1ccccc1NC(=O)C(=O)NCCc1csc(-c2ccc(C(F)(F)F)cc2)n1 | - | . | - | - | . | .
CCOc1ccc2c(c1)c(N=O)c(O)n2C | - | - | - | - | - | .
SMILES | Tb PGK inh | APEX1 inh | BLM helicase inh | FEN1 inh | RECQ1 inh-1 | RECQ1 inh-2 | others
Cc1nnc(NC(=O)CSc2nnc(-c3ccc(S(=O)(=O)N4CCCC4)cc3)n2C)s1 | - | - | - | - | - | . | RECQ1 conf=-;RECQ1 ADP FP=-
Nc1cccc2c(=O)[nH]ccc12 | . | - | - | . | 20µM | . | RECQ1 conf=?;RECQ1 ADP FP=50.1µM
C#Cc1ccc([C@@H]2C=C(C(=O)NCc3ccccc3)O[C@H](OCc3ccc(CO)cc3)C2)cc1 | - | - | - | - | ? | .
CCOc1ccc(N2C(=O)CC(Sc3ccccc3C(=O)O)C2=O)c([N+](=O)[O-])c1 (stereo not given) | - | - | - | - | - | . | RECQ1 conf=-;RECQ1 ADP FP=-
CNc1ccccc(C(=O)/C=C/c2ccccc2OC)c1=O | - | - | - | - | 25µM | ?
CCc1ccc(O)c(N=Cc2ccccc2O)c1 | - | - | - | - | - | .
O=C(c1ccco1)N(CCC(c1ccccc1)c1ccco1)Cc1ccccc1 (stereo not given) | - | ? | - | - | 11.2µM | 44.7µM | RECQ1 conf=?;RECQ1 ADP FP=-
O=C(Nc1cc2c(cc1C(=O)c1ccccc1)OCCO2)c1ccc(Br)cc1 | - | . | - | - | . | .
COCCCNC(=O)CC(C)c1ccccc1 (stereo not given) | - | - | - | - | - | .
Cc1ccc(C)c(NC(=O)CSc2sc3c(O)cc(=O)[nH]c3c2C#N)c1 | - | -[12.4 µM] | - | - | . | .
CSc1nc(N)c2c3c(sc2n1)CN(C)CC3 | - | - | - | - | . | .
Cc1nn(-c2ccccc2)c2nc(-c3ccco3)cc(C(=O)O)c12 | - | ? | - | ? | 28.2µM | -
COc1ccc(C(=O)Nc2nc(-c3ccc([N+](=O)[O-])cc3)c(-c3ccc(OC)cc3)s2)cc1 | - | - | - | - | ? | -
Cc1ccc(S(=O)(=O)N(C)C)cc1NC(=O)COC(=O)c1n[nH]c(=O)c2ccccc12 | - | - | - | - | - | . | RECQ1 conf=-;RECQ1 ADP FP=?
O=C1c2cccc3c(N4CCCCC4)ccc(c23)C(=O)N1c1cccc(O)c1 | - | - | - | ? | - | .
COc1cc(OC)c(NS(=O)(=O)c2ccc3oc(=O)c4ncn(C)c4c3c2)cc1Cl | - | . | - | - | . | .
Fc1ccc(CNC(=S)Nc2cccc(C(F)(F)F)c2)cc1 | - | - | - | - | - | .
c1csc(CNc2ncnc3ccc(-c4ccc5c(c4)OCO5)cc23)c1 | - | - | - | ? | ? | .
C=CCn1c(SCC(=O)NCC2CCCO2)nc2scc(-c3ccc(OC)cc3)c2c1=O (stereo not given) | - | - | - | - | . | .
COc1ccc(C(=O)c2oc3ccc(OC)cc3c2N)cc1 | - | - | - | - | - | .
O=C(NN=C1c2ccccc2-c2ccccc21)c1ccccc1Br | - | - | - | - | - | .
Cc1cc(C)n(-c2ncc3c(n2)N(CCO)CCOC3=O)n1 | - | - | - | - | - | .
Cc1ccc(C)c(Nc2nc3c(S(=O)(=O)c4ccc(C(C)C)cc4)nnn3c3ccsc23)c1 | - | . | - | - | . | .
